High-throughput results as filed in PubChem.
Sampled rows, rich in hits. Any-hit rate of the full collection: about 21%.
ELG1 DNA repair: blocks ELG1-dependent DNA repair in HEK293T cells | HEK293T ELG1-luciferase reporter, luminescence, 16 h; DNA damage induced by 5-fluorouridine | AID 504467 | Potency, µM (doses to about 46.1 µM), inactives show at the highest dose activity change, negative = inhibition, most hits filed as inhibitors | 2.3% of 330,000 active; also: potency is read from the fitted curve at half-maximal effect; nearly all actives have a fitted effect of over 55% in size
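5-Fluorouridine DNA damage + compound/DMSO, 2,000 cells/well, 16 h, 37 °C/5% CO2. ONE-Glo, 30 min RT, luminescence. Readout = decrease in reporter signal.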
RORgamma inh: ROR gamma (mouse) transcription inhibition; Drosophila S2 Gal4-RORgamma UAS-luciferase reporter, 20 h; Potency, µM (series often up to 53.6 µM), for the others: top-dose activity change, negative = inhibition, hits mostly inhibitors; 5.4% of 310,000 active; P51450; AID 2551; also: potency is read from the fitted curve at half-maximal effect; nearly all actives have a fitted effect of over 60% in size
Target sequence (P51450 whole entry, looked up, the tested form may be a part): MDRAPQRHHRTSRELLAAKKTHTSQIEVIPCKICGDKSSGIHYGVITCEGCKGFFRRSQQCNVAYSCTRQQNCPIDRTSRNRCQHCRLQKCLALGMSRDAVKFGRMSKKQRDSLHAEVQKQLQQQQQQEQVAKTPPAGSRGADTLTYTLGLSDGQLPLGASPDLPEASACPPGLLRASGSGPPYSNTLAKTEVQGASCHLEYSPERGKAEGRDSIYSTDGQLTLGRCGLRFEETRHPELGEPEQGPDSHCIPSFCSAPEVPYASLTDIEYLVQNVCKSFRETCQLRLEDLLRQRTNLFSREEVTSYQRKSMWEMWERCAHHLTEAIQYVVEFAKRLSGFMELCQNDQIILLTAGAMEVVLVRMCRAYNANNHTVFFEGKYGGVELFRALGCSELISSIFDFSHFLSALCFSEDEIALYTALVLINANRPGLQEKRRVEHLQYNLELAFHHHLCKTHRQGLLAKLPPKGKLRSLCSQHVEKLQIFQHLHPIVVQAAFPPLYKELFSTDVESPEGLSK
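ROR gamma transcriptional activity was tracked as Gal4-UAS luciferase output in stably transfected Drosophila Schneider cells, with compound added 1 hr before 700 uM copper sulfate induction and a 20 hr ambient-temperature incubation.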
TDP1 cell CPT: DT40-hTDP1 cell growth loss with CPT; chicken DT40 Tdp1-/-;hTDP1 cells + 20 nM CPT, ATP luminescence, 48 h; Potency, µM (doses to about 46.2 µM), for the others: top-dose activity change, negative = growth inhibition, actives largely listed as inhibitors; 12% of 420,000 active; AID 686979; also: potency is read from the fitted curve at half-maximal effect; nearly all actives have a fitted effect of over 55% in size
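Chicken DT40 Tdp1-/- cells stably complemented with human TDP1 were seeded at 400 cells/well in medium containing 20 nM camptothecin, exposed to pin-transferred compounds, and grown at 37 °C for at least 48 hr. Viability was read as ATP luminescence.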
VP16 counter: inhibits Gal4-VP16 luciferase reporter, ROR gamma counter-screen. Drosophila S2 Gal4-VP16 UAS-luciferase, luminescence, 20 h. Potency, µM (titrated, usually from 53.6 µM), inactives show at the top dose activity, negative = inhibition, usual class: inhibitors. 3.5% of 310,000 active. AID 2546;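 also: Gal4-VP16 expression switched on by copper sulfate through the metallothionein promoter; potency is read from the fitted curve at half-maximal effect; nearly all actives have a fitted effect of over 50% in size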
DT40 TDP1 no CPT: qHTS for Inhibitors of human tyrosyl-DNA phosphodiesterase 1 (TDP1): qHTS in cells in absence of CPT; Potency, µM (highest dose often 46.2 µM), for the others: at the highest dose activity change, negative = growth inhibition, hits mostly inhibitors; 15% of 420,000 active; AID 686978, 2013; DT40 Tdp1-/- hTDP1 cells, no CPT, ATP luminescence, 48 h; also: potency is read from the fitted curve at half-maximal effect; nearly all actives have a fitted effect of over 55% in size
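Compound effects on proliferation are scored in DT40 Tdp1-/-;hTDP1 cells in the absence of CPT. ATP levels (CellTiter-Glo luminescence) are recorded after a ≥48 hr, 37 °C incubation.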
IL1B secr inh: blocks inflammasome-driven IL-1 beta release | THP-1 LPS/ATP IL-1B secretion, AlphaLISA, 16 h; active compounds read low | activity change, % at 57.5 µM | 4.7% of 360,000 active; in the data active = activity change below about -50%; inconclusive = mostly about -30% to -49%
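Secreted IL-1B measured by AlphaLISA bead assay after 16 h compound exposure of THP-1 cells; compounds (final up to 57.5 uM) added 1 h before LPS (250 ng/mL) and ATP (1.25 mM) stimulation; lower signal means less secretion.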
* = called active by the depositor; ? = inconclusive; . = no result given; ! = not active in a repeat; [ ] = another dose, or the depositor's remark. Unless noted, calls follow the shape of the dose curve; as a rule, active = well fitted curve in the direction sought with a large enough effect; inconclusive = small, poorly fitted or top-dose-only effect, or another doubt; inactive = no such curve, though single readings can be large; an effect the other way counts as inactive or inconclusive. % is scaled to controls: 0 for no effect and ±100 for the full control effect.

SMILES | ELG1 DNA repair | RORgamma inh | TDP1 cell CPT | VP16 counter | DT40 TDP1 no CPT | IL1B secr inh
COc1ccc(C(=O)c2ccc([N+](=O)[O-])cc2)c(OC)c1OC | . | . | 2% | . | -4% | 10
CCC(=O)N1CCc2cc(S(=O)(=O)CCC(=O)Nc3ccc(C)cn3)ccc21 | 0% | 5% | -17% | -8% | 14% | -1
COc1ccc(OCC(O)Cn2c(NCCO)nc3c2c(=O)n(C)c(=O)n3C)cc1 (stereo unspecified) | . | . | 9.2µM* | . | 10µM* | .
Oc1cccc(NC(=S)N=Nc2c(O)[nH]c3ccc(Br)cc23)c1 | ? | -40% | ? | -7% | ? | -5
CC(C)(C)CC(C)(C)NC(=S)NC1CCN(Cc2ccccc2)CC1 | -5% | 14µM* | 5.2µM* | 10µM* | 4.6µM* | -104*
CC(C)C(=O)N1CCC2(CC1)Oc1ccc(F)cc1C(=O)C21CC(c2ccc(Cl)cc2)=NO1 (stereo unspecified) | ? | 11% | ? | -26% | ? | -67*
C=CCn1c(SCC(=O)c2c(N)n(C)c(=O)n(C)c2=O)nnc1-c1ccccc1F | 9% | 6% | -11% | -1% | ? | 11
Cc1cc(C)cc(-c2nnc(SCC(=O)c3c(N)n(C4CC4)c(=O)[nH]c3=O)o2)c1 | 16% | . | -4% | . | -11% | 3
CCc1nc(CN(C)C(=O)C2CCC(=O)N(Cc3cccc(F)c3)C2)no1 (stereo unspecified) | 10% | -9% | 1% | 4% | 18% | 2
CC(C)(CN1CCN(Cc2ccccc2)CC1)NS(=O)(=O)c1ccc(Cl)cc1 | ? | 8% | 16µM* | 2% | 18µM* | -25
Cc1ccc(C(=O)Nc2cccc(C(F)(F)F)c2)cc1Nc1ncnc2nc[nH]c12 | ? | 15% | 26µM* | 1% | 21µM* | -19
CCOC(=O)C1(Cc2ccc(OC)cc2)CCN(C(=O)c2ccc3[nH]ccc3c2)CC1 | -15% | 0% | 9.2µM* | -5% | 7.3µM* | -4
CC(C)c1nc(C(=O)N2CCOc3ccc(CN4CCN(c5ccccn5)CC4)cc3C2)cs1 | . | . | -18%[9.04 µM] | . | 15µM* | .
O=C(CCN1N=C(c2ccccc2)CCC1=O)NC1CCCCC1 | . | . | -17% | . | -5% | -51*
COC(=O)[C@@]12C[C@@H](CC(=O)N3CCOCC3)C(=O)N(Cc3ccco3)C1=CCC(C)(C)C2 | . | . | -5% | . | -2% | -12
COc1cccc(N2CCN(S(=O)(=O)c3cccc4cccnc34)CC2)c1 | -23% | 23% | ? | 13% | ? | -7
O=c1/c(=C\c2ccc(O)cc2)sc2n1C(c1ccccc1)C(c1ccccc1)=NN=2 (stereo unspecified) | 7% | ? | ? | -11% | ? | -65*
CCN(CC)C(=O)c1[nH]cnc1C(=O)N[C@@H](Cc1ccccc1)C(=O)OC(C)(C)C | 0% | 10µM* | ? | ? | ? | 28
Cc1cccnc1NC(=O)c1ccc(NS(=O)(=O)/C=C/c2ccccc2)cc1 | -9% | . | -22% | . | -28% | 11
COc1ccc(Cl)c(-c2cc(C(=O)NCc3ccco3)[nH]n2)c1 | . | . | -23% | . | -23% | -30
CCOC(=O)/C=C/C(=O)N1CCN(C(=O)/C=C/C(=O)OCC)CC1 | 9% | 4% | ? | -10% | 21µM* | -100*
O=C(CN(c1cccc(Br)c1)S(=O)(=O)c1ccccc1)N1CCc2ccccc2C1 | . | . | 15µM* | . | 15µM* | .
COc1ccc(S(=O)(=O)N2CCN(C)CC2c2ccccc2)cc1 (stereo unspecified) | 11% | . | -2% | . | 0% | 5
CCN(Cc1ccc(Br)s1)C(=O)CSc1nnc(C2CC2)n1C1CC1 | . | . | -10% | . | -20% | -14
COc1ccccc1S(=O)(=O)Cc1ccc(C(=O)NC2CC2)o1 | 12% | -15% | -18% | 12% | 33% | 2
SMILES | ELG1 DNA repair | RORgamma inh | TDP1 cell CPT | VP16 counter | DT40 TDP1 no CPT | IL1B secr inh
CSc1ccc(S(=O)(=O)NCC(=O)OC(C)C(=O)NCc2ccccc2)cc1[N+](=O)[O-] (stereo unspecified) | 6% | . | 5% | . | -13% | 13
CC(C)Nc1ncnc2c1ncn2[C@H]1CN(Cc2ccc(F)cc2)C[C@@H](CO)O1 | . | . | 2% | . | 5% | 19
CC1CCN(CCCNC(=O)c2ccc3c(=O)n(Cc4ccc(Cl)cc4)c(=S)[nH]c3c2)CC1 | 10% | 13µM* | ? | 20µM* | ? | .
COc1ccc(S(=O)(=O)N2CCCCC2)cc1NC(=O)C1CC1C (stereo unspecified) | -4% | . | -14% | . | -30% | -12
CCc1c(C)nc2nncn2c1NCc1ccc(OC)cc1 | . | . | 16µM* | . | 18µM* | .
CCCCOC(=O)c1ccc(NC(=O)/C(C#N)=C/c2ccc(C)o2)cc1 | . | . | 0% | . | -22% | .
O=C(NC(=S)Nc1ccccc1)c1ccc(Br)o1 | ? | 3.2µM* | -23% | 0% | -20% | 19
N#CC(C#N)=C1C(=O)N(CCN2CCCCC2)c2ccccc21 | 0% | -1% | 16µM* | 0% | 18µM* | ?
Cc1ccn2c(=O)c(C(=O)NC3CCCCC3C)c(O)nc2c1 (stereo unspecified) | 17% | . | 16µM* | . | ? | 18
CCOC(=O)c1ccc(NC(=O)c2cc(S(=O)(=O)N3CCOCC3)ccc2O)cc1 | -22% | ? | ? | 0% | 21µM* | 32
O=C(NCCc1csc(-c2cccnc2)n1)c1cccs1 | ? | ? | ? | 26% | 21µM* | -15
Cc1cccc(C(=O)NNC(=O)c2ccc(-c3ccccc3)cc2)c1 | 2% | -3% | ? | 0% | ? | -2
Cc1cccc(C)c1OCC(=O)Nc1cccc(NC(=O)c2ccco2)c1 | 18µM* | 16% | ? | 8% | ? | -11
CCCCNCc1cc2ccccc2o1 | ? | 12% | -13% | 5% | 27% | -21
CCC1=NN2C(=N)/C(=C\c3ccc(OCCOc4ccc(NC(C)=O)cc4)cc3)C(=O)N=C2S1 | 1% | -7% | 9% | 6% | -6% | 2
O=C(C[N+]1(CC#Cc2ccccc2)CCOCC1)c1ccc(Cl)cc1 | -16% | 24% | ? | 28% | ? | -11
COc1ccc(S(=O)(=O)N2CCC(C(=O)Nc3cc(C(F)(F)F)ccc3Cl)CC2)cc1 | . | . | ? | . | 16µM* | .
COc1ccccc1CNC(=O)C(=O)NCC1OCCCN1S(=O)(=O)c1ccc(F)cc1C (stereo unspecified) | -26% | -3% | -12% | 6% | -15% | 10
